{"source": "PubChem BioAssay (NCI)", "note": "This is part of a sample that, as a whole, favours compounds with a hit. Of some 83,000 tested, about 20% had one in any assay.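 Compound tested at a single concentration for 48 hours in 96-well plates; a percent growth value below 10 was scored as active.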 A number with no mark means an inactive call. Activity calls are given as the source filed them."}
{"system": "KM12 colon", "assay": "NCI-60 one-dose screen, 48 h (100 = growth as untreated, 0 = no growth, -100 = all killed)", "conditions": "10 µM unless noted", "procedure": "Growth inhibition of the KM12 human tumor cell line is measured as a screen for anti-cancer activity. Cells are grown in 96 well plates and exposed to the test compound for 48 hours. Compounds are tested at a single concentration, which is 10^-5 M for most compounds. The reported endpoint is percent growth (GI% or GIPRCNT), where numbers from 0 - 100% represent growth inhibition, and numbers from -100% - 0 represent cell death. For example, a value of 40 represents 60% growth inhibition. A value of 0 means no net growth occurred over the course of the experiment. A value of -40 indicates 40% of cells at the beginning of the experiment died by the end of the experiment. A value of -100 means all cells are dead at the end of the experiment.\nNCI-60 Human Tumor Cell Lines Screen was performed using the standard one-dose NCI protocol, which is described in more detail at https://dtp.cancer.gov/discovery_development/nci-60/default.htm.\nCompounds with GIPRCNT values below 10 were considered active. Activity score was based on GIPRCNT using the following formula: […]\nScore is 0 for GIPRCNT values of 100 or above, 50 for GIPRCNT values of 0, and 100 for GIPRCNT values of -100."}
{"smiles": "CC(=O)Nc1nc(C(=O)N2N=C(C)/C(=C/c3ccc(Cl)cc3)C2=O)cs1", "growth": "101%"}
{"smiles": "CCN(CC)CCCNc1nc(C)cc(Nc2ccc3nc(C)cc(N)c3c2)n1", "growth": "101%"}
{"smiles": "CCCCOc1nc2c(C)cccc2cc1C1CNC(=O)c2ccccc2N1", "note": "(stereo not given)", "growth": "56.4%"}
{"smiles": "Cc1ccnc2nc(C(=O)OCC(=O)Nc3ccc(-c4ccccc4)cc3)nn12", "growth": "119%"}
{"smiles": "Cc1cc(C(=O)O)c(N)c(C)n1", "growth": "110%"}
{"smiles": "Cc1ccc(C(=O)c2sc3nc4c(cc3c2N)CCCC4)c(C)c1", "growth": "33.9%"}
{"smiles": "COc1cc(/C=C2\\CCCC3=C2N=C2SC(C)=NN2C3c2cc(OC)c(OC)c(OC)c2)cc(OC)c1OC", "note": "(stereo not given)", "growth": "-37.8% (active)"}
{"smiles": "COc1ccc(/C=C2\\CCCC3=C2NC(C)=NC3c2ccc(OC)c(OC)c2)cc1OC", "note": "(stereo not given)", "growth": "6.19% (active)"}
{"smiles": "CCOC(=O)CC(C#N)(CC(=O)OCC)C(=O)OCC", "growth": "106%"}
{"smiles": "CCSc1nnc(NC(=O)Cc2ccc(Cl)cc2)s1", "growth": "96.9%"}
{"smiles": "COc1ccc(NC(=O)c2cc3ccccc3nc2Nc2cc(OC)c(OC)c(OC)c2)cc1", "growth": "37.9%"}
{"smiles": "CCSc1nnc(Nc2ccc(C(C)C)cc2)s1", "growth": "83.9%"}
{"smiles": "COc1ccc(C(=O)/C=C/c2cc(C(=O)c3cc(OC)c(OC)c(OC)c3)ccc2OC)cc1", "growth": "40.6%"}
{"smiles": "Clc1cccc(Cl)c1Cn1c(-c2cncs2)nc2ccccc21", "growth": "80.5%"}
{"smiles": "NC(=O)NNC(=O)c1ccccc1", "growth": "103%"}
{"smiles": "Cc1nc(Nc2cccnc2)sc1C(=O)/C=C/c1ccc(Cl)cc1", "growth": "12.9%"}
{"smiles": "CCCCCCCCCCC/C=C\\C[C@H](O)C/C=C1/C(=O)C=C[C@@H]1C/C=C\\CCCC(=O)OC", "growth": "-48.5% (active)"}
{"smiles": "CN1CCN(CCCOc2ccc3nc(Nc4ccc(C(F)(F)F)c(Cl)c4)ccc3c2)CC1", "growth": "-14.3% (active)"}
{"smiles": "CCCCCCOc1ccc(C2(Cl)c3ccccc3N(C)c3ccccc32)cc1", "growth": "62.9%"}
{"smiles": "CCNc1nc(N2CC(=O)Nc3cc(OC)ccc32)c2ccccc2n1", "growth": "4.88% (active)"}
{"smiles": "COc1ccc2c(c1)C(=O)/C(=C/c1ccc(O)cc1)O2", "growth": "101%"}
{"smiles": "CCCS(=O)(=O)c1nc(NC2CC2)cc(-c2ccc3c(ccn3C3CC(C)(C)NC(C)(C)C3)c2)n1", "growth": "6.05% (active)"}
{"smiles": "COc1cc(/C=C/C(=O)c2ccc(NC(=O)CN3CCN(c4cc5c(cc4F)c(=O)c(C(=O)O)cn5C4CC4)CC3)cc2)cc(OC)c1OC", "growth": "-65.1% (active)"}
{"smiles": "CC[C@]1(O)C[C@@H]2CN(Cc3c([nH]c4ccccc34)[C@@](C(=O)OC)(c3cc4c(cc3OC)N(C)[C@H]3[C@@](O)(C(=O)OC)[C@H](OC(C)=O)[C@]5(CC)[C@@H]6C[C@@H]6CN6CC[C@]43[C@@H]65)C2)C1", "growth": "-9.75% (active)"}
{"smiles": "CC(=O)c1cc(C(=O)c2ccc3c(c2)Sc2ccccc2N3)c2cc(C)ccn12", "growth": "5.18% (active)"}
{"smiles": "Cc1sc(N=Nc2ccc(N(C)C)cc2)[n+]([O-])c1C", "growth": "91.7%"}
{"smiles": "O=[N+]([O-])c1cc(S(=O)(=O)OCC2CO2)ccc1Cl", "note": "(stereo not given)", "growth": "82.6%"}
{"smiles": "Cc1cccc2cc(/C=C/C(=O)/C=C/c3ccc(Cl)cc3)c(=O)[nH]c12", "growth": "8.42% (active)"}
{"smiles": "Nc1c(C(=O)Nc2cccc(C(F)(F)F)c2)sc2nc3c(cc12)CCCCCC3", "growth": "30.1%"}
{"smiles": "CCN1C(=O)/C(=c2\\sc3n(c2=O)C2C(NN=3)N(CC)C(=S)N2CC)c2ccccc21", "note": "(stereo not given)", "growth": "102%"}
{"smiles": "O=C(c1ccccc1)C(Cl)C(Cl)c1ccccc1", "note": "(stereo not given)", "growth": "81.3%"}
{"smiles": "O=C(Nc1ccc(F)c(Cl)c1)c1n[nH]c(=O)c2ccccc12", "growth": "92.4%"}
{"smiles": "CC1Cc2c(N(C)C)ncnc2N(C)c2ccc(O)cc21", "note": "(stereo not given)", "growth": "59.9%"}
{"smiles": "COc1cc(NC(=O)c2cc3ccccc3nc2Nc2ccc(F)cc2)cc(OC)c1OC", "growth": "42.7%"}
{"smiles": "Nc1nc(-c2ccccc2)cs1", "growth": "106%"}
{"smiles": "CCC(c1ccc(OC)cc1)C(CC)c1ccc(OCC[N+](C)(C)C)cc1", "note": "(stereo not given)", "growth": "49.4%"}
{"smiles": "CCn1c(=O)c2c(=O)c3c4c(oc3oc2c2ccccc21)C(=O)c1ccccc1C4=O", "growth": "86.6%"}
{"smiles": "CC(=O)Nc1ccc(S(=O)(=O)N2C(=O)CCC2C(=O)Nc2ccc(Br)cc2)cc1", "note": "(stereo not given)", "growth": "23.1%"}
{"smiles": "O=C(COc1ccccc1)N1N=C(c2ccc(Cl)cc2)CC1c1c[nH]c2ccccc12", "note": "(stereo not given)", "growth": "74.1%"}
{"smiles": "COc1ccc(C(=O)c2cc(OC)c(OC)c(OC)c2)cc1/C=C/C(=O)c1ccc2c(c1)OCO2", "growth": "-12% (active)"}
